In the library only some 17% were active in any assay of this set; here they are far more common.
TDP1 cell CPT – growth inhibition of DT40 Tdp1-/-;hTDP1 cells with camptothecin (screen for TDP1 inhibitors); hit rate 12% among 420,000; chicken DT40 Tdp1-/-;hTDP1 cells + 20 nM CPT, ATP luminescence, 48 h; Potency, µM (titrated, usually from 46.2 µM), for inactives: at the highest dose activity change, negative = growth inhibition, actives largely listed as inhibitors; AID 686979; note: % is set by controls: 0 for no effect and ±100 for the full control effect; nearly all actives have a fitted effect of over 55% in size
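Chicken DT40 Tdp1-/- cells stably complemented with human TDP1 were seeded at 400 cells/well in medium containing 20 nM camptothecin, exposed to pin-transferred compounds, and grown at 37 °C for at least 48 hr. Viability was read as ATP luminescence.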
TDP1 inh – inhibitors of human tyrosyl-DNA phosphodiesterase TDP1 | hit rate 0.28% among 350,000 | recombinant TDP1, AlphaScreen DNA substrate cleavage | Potency, µM (top dose mostly 130 µM), inactives show top-dose activity change, negative = inhibition, usual class: inhibitors; note: % is set by controls: 0 for no effect and ±100 for the full control effect; nearly all actives have a fitted effect of over 40% in size
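Tdp1 1 nM final; 15 min RT w/ cpd; substrate 15 nM, 5 min; beads 10 ug/ml, 10 min; AlphaScreen read. Neg ctrl: no enzyme.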
TDP1 cell noCPT – qHTS for Inhibitors of human tyrosyl-DNA phosphodiesterase 1 (TDP1): qHTS in cells in absence of CPT; DT40 Tdp1-/- hTDP1 cells, no CPT, ATP luminescence, 48 h; Potency, µM (titrated, usually from 46.2 µM), for inactives: at the top dose activity change, negative = growth inhibition, most hits filed as inhibitors; hit rate 15% among 420,000; AID 686978, 2013; note: % is set by controls: 0 for no effect and ±100 for the full control effect; nearly all actives have a fitted effect of over 55% in size
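DT40 Tdp1-/-;hTDP1 cells, no CPT (DMSO vehicle only), 400 cells/well; compounds pin-transferred; ≥48 hr, 37 °C; CellTiter-Glo 30 min RT dark, luminescence read.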
ClpP mod – qHTS Assay for Activators of ClpP. purified B. subtilis ClpP, FRET peptide cleavage, 20 min. Potency, µM (highest dose often 57.5 µM), inactives show at the highest dose activity change, negative = active. hit rate 1.9% among 340,000; active = well fitted falling curve with a large enough effect; inconclusive = small, poorly fitted or top-dose-only effect; inactive = no such curve, though single readings can be large or run the other way; note: the source files actives as falling curves though it sought activators and does not explain the sign; nearly all actives have a fitted effect of over 65% in size
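Buffer: 100 mM Tris/HCl pH8, 100 mM KCl, 0.05% low protease BSA, 2.5% glycerol, 0.01% Tween-20. ClpP 10 microg/mL final; 20 min RT; delta FRET normalized to ADEP and DMSO controls.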
* hit, by the source's call; ? = inconclusive; · = not tested or not shown; [ ] = dose if it differs, or a comment. Unless noted, calls come from the whole dose curve; as a rule, active = well fitted curve in the direction sought with a large enough effect; inconclusive = small, poorly fitted or top-dose-only effect, or another doubt; inactive = no such curve, though single readings can be large; an effect the other way counts as inactive or inconclusive. Potency is the fitted concentration of half-maximal effect.

SMILES	TDP1 cell CPT	TDP1 inh	TDP1 cell noCPT	ClpP mod
COc1cc2oc(=O)cc(-c3ccc(-c4ccc(C#N)cc4)cc3)c2c(OC)c1OC	7.3µM*	-1%[56.1 µM]	8.2µM*	?
CN1CCN(S(=O)(=O)c2ccc(N3CCN(c4ccccc4Cl)CC3)nc2)CC1	21µM*	1%	15µM*	-1%
COc1ccc(-c2nc(-c3ccncc3)no2)cc1	0%	·	-21%	-3%
COC(=O)c1c(C)cc(OC(=O)c2c(C)cc(O)c(C=O)c2O)c(C)c1O	5.8µM*	3%	4.1µM*	·
Cc1ccccc1NC(=S)Nc1cccc2cnccc12	?	-5%	?	·
Cc1noc(C)c1C(=O)N1CCC2(CC1)CN(Cc1cc(C(F)(F)F)cc(C(F)(F)F)c1)C2	-4%	·	-11%	·
CC(C)(C)OC(=O)[C@H](Cc1ccccc1)NC(=O)c1ncn2c1c(=O)[nH]c1ccc(Br)cc12	4.6µM*	·	3.3µM*	7.9µM*
Cc1ccc(SCCCn2cncn2)cc1	-6%	2%	-15%	-1%
O=C(NCCN1CCOCC1)c1c[nH]c2ccc(S(=O)(=O)N3CCOCC3)cc2c1=O	2%	5%	3%	32µM*
CCn1c(=O)n(CC)c2cc(N3CCCC3)c(NC(=O)c3cccc(Cl)c3)cc21	15µM*	8%	9.2µM*	-1%
COc1cccc(/C=N/NC(=O)c2nc(-c3ccccc3)cc(-c3ccccc3)n2)c1	16µM*	-8%	21µM*	-28%
Cc1ccc(OCCCCCCN2CCNCC2)c(Br)c1	?	·	21µM*	0%
CCOc1ccc(/C=C/C(=O)c2ccccc2)cc1OC	?	0%	?	1%
Cc1cnc(C(=O)OCC(=O)Nc2cc(-c3ccccc3)nn2-c2ccccc2)cn1	2%	0%	3%	2%
Cc1cc(C)c2sc(N3CCN(C(=O)c4ccc(N(C)C)cc4)CC3)nc2c1	?	8%	15µM*	-6%
CCc1cc2c(=O)c(-c3ccc4c(c3)OCO4)coc2c(CN(C)C)c1O	2.1µM*	·	3.7µM*	4%
O=C(CCn1c(=O)c2cccn2c2cccnc21)N1CCN(c2ccccc2)CC1	?	5%	?	-5%
CC(C)(C)NC(=O)C(c1ccc(-c2ccccc2)cc1)N(C[C@H]1CC[C@@H]([C@@H]2CC[C@H](CO)O2)O1)C(=O)c1ccc(C(C)(C)C)cc1 (some centres undefined)	?	2%[56.1 µM]	21µM*	1%
CSc1ccccc1NC(=O)Nc1ccccc1	-29%	-6%	-17%	0%
CC1CCc2c(sc(NC(=O)c3ccccc3C(=O)O)c2C#N)C1 (centres undefined)	0%	5%	-14%	·
COc1cc(NC(=O)Cn2cc(C(=O)c3ccc(F)cc3)c(=O)c3ccc(C)nc32)cc(OC)c1	?	1%	-25%	1%
NC(Cc1ccc(C(F)(F)F)cc1)c1csc(NC(=O)Nc2ccccc2)n1 (centres undefined)	13µM*	·	?	3%
Cc1oc(-c2ccccc2Cl)nc1CS(=O)CC(=O)NCc1ccc2c(c1)OCO2 (centres undefined)	-14%	3%	-5%	-5%
COc1ccc(/C=N/NC(=O)c2cccnc2)cc1COc1ccc([N+](=O)[O-])cc1	2.6µM*	7%	2.6µM*	·
CC(C)C(=O)NC(c1cccs1)c1cc([N+](=O)[O-])c2cccnc2c1O (centres undefined)	?	3%	?	-1%
CC(C)c1ccc(NC(=O)CSc2nc(=O)n(CCN3CCOCC3)c3c2CCC3)cc1	-16%	2%[0.505 µM]	-13%	-2%
Cc1ccc(-c2csc3ncn(C(C)C(=O)O)c(=O)c23)cc1 (centres undefined)	-11%	-3%	3%	0%
O=C(O)CCCn1cc(NC(=O)c2cc(F)c(F)cc2Cl)cn1	?	·	23µM*	·
CCOc1ccc(NC(=O)CN2C(=O)COc3ccc(S(=O)(=O)N4CCCCC4)cc32)cc1	?	2%	-26%	0%
